The assay can be described thus: modulators of mitochondrial supercomplex assembly, cell-based, luminescence, Hoechst nuclei count (AID 1645838).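 For all read-outs here: control cybrid cells.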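 For z-score: higher means more mitochondrial supercomplex formation.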 Conditions: Cells, luminescence/Hoechst cell count ratio, supercomplex reporter; for z-score: stronger effect = higher value; for cell count: measured here: cell number, Hoechst nuclei count; for outcome: library stock 10 mM.
Setting [1] is: library stock concentration (final well concentration not given) 46 uM.
The mark [2] stands for this setting: library stock concentration (final well concentration not given) 278 uM.
Setting [3] is: library stock concentration (final well concentration not given) 1.67 mM.
Setting [4] is: library stock concentration (final well concentration not given) 10 mM.
[5] abbreviates: library stock concentration (final well concentration not given) 80 uM.
[6] abbreviates: library stock concentration (final well concentration not given) 400 uM.
[7] abbreviates: library stock concentration (final well concentration not given) 2 mM.

Several values for one entry are separate records, joined by “and”; a condition that tells them apart may be missing. Equal values may be shown once. The whole screen tested about 2,000 compounds, of which about 100 (5%) were called active. Cut-off read from the data, not from the text of the source: active = z-score above about 2; inactive = the rest. For the sample, actives were picked, then their nearest neighbours and some compounds at random.

On to `CN(CC=CC#CC(C)(C)C)Cc1cccc2ccccc12`, for which the z-score is -0.128 (inactive) under setting [1], -0.114 (inactive) under setting [2], -0.2 (inactive) under setting [3] and -0.286 (inactive) under setting [4]. Moreover, the cell count is, setting by setting: under setting [1], 4930; under setting [2], 4830; under setting [3], 5350; under setting [4], 5180.

As for `CCCCCCCCC#CCCCCCCCC(=O)c1nc2ncccc2o1`, the z-score was -0.992 (inactive) and the cell count amounted to 5900.

Regarding `CCOC(=O)C(N)Cc1ccc(-c2cc(OC(c3ccc(Cl)cc3-n3ccc(C)n3)C(F)(F)F)nc(N)n2)cc1` (centres undefined), the z-score under setting [1] is -0.503 (inactive), the z-score under setting [2] was -0.649 (inactive), the z-score under setting [3] was -0.638 (inactive) and the z-score under setting [4] was 1.7 (inactive). The cell count is, setting by setting: under setting [1], 6360; under setting [2], 6270; under setting [3], 6660; under setting [4], 2760.

Turning to `CCCCCCCCCCCCCCCCOC[C@H](COP(=O)([O-])OCC[N+](C)(C)C)OC(=O)NC`, the z-score was -1.68 (inactive) and the cell count is 5690.

Regarding `O=C(c1cc(Cc2n[nH]c(=O)c3ccccc23)ccc1F)N1CCN(C(=O)C2CC2)CC1`, the z-score under setting [5] is -0.363 (inactive), the z-score under setting [6] was -0.127 (inactive), the z-score under setting [7] was 0.0622 (inactive) and the z-score under setting [4] was 2.51 (active). Besides, the cell count under setting [5] is 6190, the cell count under setting [6] stood at 5590, the cell count under setting [7] amounted to 5940 and the cell count under setting [4] worked out at 3720.

Take `O=C(NCc1cccnc1)c1ccc(CNS(=O)(=O)c2ccc(F)cc2)cc1`: the z-score was -0.0415 (inactive) under setting [5], -0.565 (inactive) under setting [6], -0.611 (inactive) under setting [7] and -0.531 (inactive) under setting [4]. Besides, the cell count was determined as 5120 under setting [5], 5290 under setting [6], 5220 under setting [7] and 4960 under setting [4].

With `CC(C)(C)c1ccc(S(=O)(=O)NCc2ccc(C(=O)Nc3cccnc3)cc2)cc1`, the z-score is -0.216 (inactive) under setting [5], 0.0762 (inactive) under setting [6], 0.362 (inactive) under setting [7] and 0.0219 (inactive) under setting [4]. For the same compound, the cell count by setting is: under setting [5], 6170; under setting [6], 5130; under setting [7], 2500; under setting [4], 1690.

Turning to `Nc1ccccc1NC(=O)c1ccc(CNC(=O)OCc2cccnc2)cc1`, the z-score was 5.22 (active) and the cell count was determined as 4300. Moreover, under setting [1], the z-score was -0.106 (inactive) and the cell count turned out to be 4680. Under setting [2], the z-score is -0.0587 (inactive) and the cell count came to 4820. For the same compound, under setting [3], the z-score was 4.46 (active) and the cell count is 3240. Moreover, under setting [4], the z-score is 13.5 (active) and the cell count is 1730.

Take `CC1CN(CC(=O)Nc2ccc3c(c2)Cc2cccc(-c4cc(=O)cc(N5CCOCC5)o4)c2S3)CC(C)O1` (centres undefined): the z-score reads like this: under setting [5], -0.376 (inactive); under setting [6], -0.656 (inactive); under setting [7], 0.69 (inactive); under setting [4], 4.45 (active). Further, the cell count came out at 6150 under setting [5], 6090 under setting [6], 4680 under setting [7] and 1840 under setting [4].

Regarding `O=c1cc(-c2cccc3c2Sc2ccccc2S3)oc(N2CCOCC2)c1`, the z-score is -0.163 (inactive) under setting [1]; -0.486 (inactive) under setting [5]; -0.0765 (inactive) under setting [2]; -0.335 (inactive) under setting [6]; -0.27 (inactive) under setting [3]; -0.523 (inactive) under setting [7]. Under setting [4], the z-score is 0.302 (inactive) and 0.32 (inactive). Also, the cell count is, setting by setting: under setting [1], 6030; under setting [5], 4590; under setting [2], 5590; under setting [6], 4700; under setting [3], 5740; under setting [7], 4720. The cell count under setting [4] is 3610 and 4370.

In the case of `CCCCCCCCCCCCCCCCCCCCCC(=O)NCCO`, the z-score is 0.434 (inactive) and the cell count was 5500.

For `O=C(O)CCC/C=C\C[C@H]1[C@@H](/C=C/[C@@H](O)CCc2ccccc2)[C@H](O)C[C@@H]1O`, the z-score was -0.319 (inactive) and the cell count came out at 5160.

Regarding `CCCCCC(=O)Nc1c(C)cc(Br)cc1C`, the z-score runs as follows: under setting [5], 0.207 (inactive); under setting [6], 0.413 (inactive); under setting [7], -0.729 (inactive); under setting [4], -0.28 (inactive). Moreover, the cell count under setting [5] was found to be 4910, the cell count under setting [6] came to 4850, the cell count under setting [7] was found to be 5330 and the cell count under setting [4] was determined as 4660.

Take `O=C(CCCCc1ccccc1)C(F)(F)C(F)(F)F`: the z-score is -0.184 (inactive) and the cell count amounted to 5310.

Turning to `CC(=O)N[C@@H](CSC/C=C(\C)CC/C=C(\C)CC/C=C(\C)CCC=C(C)C)C(=O)O`, the z-score was 1.41 (inactive) and the cell count worked out at 5420.

Turning to `CCC(CO)Nc1nc(NCc2ccccc2)c2ncn(C(C)C)c2n1` (centres undefined), the z-score is -0.719 (inactive) under setting [5], -0.53 (inactive) under setting [6], -0.509 (inactive) under setting [7] and 0.143 (inactive) under setting [4]. The cell count is, setting by setting: under setting [5], 5300; under setting [6], 4780; under setting [7], 4590; under setting [4], 3210.

`Cn1cnc2c(NCc3ccccc3)nc(NCCO)nc21`: the z-score was 0.158 (inactive) and the cell count came out at 4830.

For the compound `NC(=O)c1cnc(NCCc2ccc(O)c(Cl)c2)nc1NCc1ccccc1`, the outcome is “inactive; censored for cell count”. For the same compound, under setting [1], the z-score was -1.13 (inactive) and the cell count worked out at 7430. Under setting [2], the z-score is -0.967 (inactive) and the cell count amounted to 6770. In addition, under setting [3], the z-score is 6.17 (active) and the cell count stood at 1590.

As for `CC(O)C(O)C1CNc2nc(N)[nH]c(=O)c2N1` (centres undefined), the outcome is “inactive; censored for cell count”. Under setting [5], the z-score is -0.395 (inactive) and the cell count is 5380. Also, under setting [6], the z-score is -0.667 (inactive) and the cell count is 5520. Moreover, under setting [7], the z-score is -0.491 (inactive) and the cell count came out at 4750.

As for `C#C[C@]1(O)CC[C@@H]2[C@@H]3CCc4cc(O)ccc4[C@@H]3CC[C@@]21C`, the z-score is -0.386 (inactive) under setting [5], -0.396 (inactive) under setting [6], -0.217 (inactive) under setting [7] and -0.397 (inactive) under setting [4]. The cell count came to 5910 under setting [5], 5660 under setting [6], 5810 under setting [7] and 5370 under setting [4].
